Pol iota inh – inhibitors of human DNA polymerase iota; Pol iota fluorescent replication assay, 10 min; AID 588590; 1% of 390,000 active; Potency, µM (top dose mostly 115 µM), most hits filed as inhibitors
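Fluorescent replication assay read twice, at 0 min and 10 min after adding 50 nM (final) substrate. Enzyme (10 nM) and compounds were first incubated 15 min at room temperature; enzyme-free buffer wells were negative controls.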
WRN inhibitor – WRN helicase (human) inhibition; Q14191; WRN helicase unwinding, fluorescent forked duplex, kinetic; Potency, µM (doses to about 114 µM), hits mostly inhibitors; 0.46% of 360,000 active; AID 651768; note: nearly all actives have a fitted effect of over 55% in size
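Enzyme (20 nM final) and test compound sit together 15 min at room temperature before substrate addition. Substrate is a single-forked duplex oligonucleotide (100 nM) labelled with fluorophore and quencher, with 2 mM ATP; helicase unwinding raises red fluorescence, read kinetically.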
POLB inh – blocks human DNA polymerase beta activity. Pol beta primer extension/strand displacement, fluorescence kinetic. Potency, µM (series often up to 114 µM), actives largely listed as inhibitors. 1.3% of 340,000 active. AID 485314
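Curves were derived by four-parameter Hill fits of normalized qHTS data. The kinetic fluorescent primer-extension read was taken at 0 and 10 min after 50 nM substrate, following a 15 min room-temperature preincubation of 10 nM enzyme with compounds.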
Pol kappa inh – DNA polymerase kappa (human) inhibition | purified Pol kappa, fluorescent DNA synthesis assay, 10 min | Potency, µM (doses to about 107 µM), actives largely listed as inhibitors | 0.53% of 400,000 active
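50 nM final substrate added after 15 min RT preincubation of 10 nM Pol kappa with compound; fluorescence read at 0 and 10 min.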
FEN1 inh – blocks human flap endonuclease 1. P39748. Recombinant FEN1 flap cleavage, fluorescence, 15 min. Potency, µM (top dose mostly 114 µM), hits mostly inhibitors. 0.35% of 390,000 active; note: nearly all actives have a fitted effect of over 65% in size
Target sequence (P39748 whole entry, looked up): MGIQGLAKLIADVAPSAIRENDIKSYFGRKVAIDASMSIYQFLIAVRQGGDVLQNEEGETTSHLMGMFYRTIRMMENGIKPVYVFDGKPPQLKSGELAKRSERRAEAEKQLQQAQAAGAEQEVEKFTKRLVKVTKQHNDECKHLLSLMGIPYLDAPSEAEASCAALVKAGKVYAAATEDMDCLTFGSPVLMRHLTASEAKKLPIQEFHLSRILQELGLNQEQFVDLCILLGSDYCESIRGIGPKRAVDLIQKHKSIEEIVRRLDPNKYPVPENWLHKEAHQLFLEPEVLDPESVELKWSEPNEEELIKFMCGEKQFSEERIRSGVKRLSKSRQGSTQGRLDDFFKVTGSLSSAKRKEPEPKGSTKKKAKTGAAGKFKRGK
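FEN1 at 10 nM preincubated with compounds 15 min at room temperature, then flap DNA substrate added at 50 nM final. Signal read at 0 and 15 min; concentration-response fitted with four-parameter Hill equation.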
POLH inh – inhibitors of human DNA polymerase eta. Q9Y253. recombinant Pol eta, fluorescent DNA replication assay. Potency, µM (highest dose often 114 µM), usual class: inhibitors. 1.2% of 390,000 active. AID 588591
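Pol eta at 10 nM preincubated with compounds 15 min at room temperature; reaction started with fluorescent substrate (50 nM final) and read kinetically at 0 and 10 min.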
A number is an active result; . = inactive; ? = inconclusive; / = no result given; ! = a repeat was not active; [ ] = remark or other dose. Only some compounds are listed: those with a hit (about 2.4% of all), similar ones and a draw of the others. Calls come from the whole dose curve; as a rule, active = well fitted curve in the direction sought with a large enough effect; inconclusive = small, poorly fitted or top-dose-only effect, or another doubt; inactive = no such curve, though single readings can be large; an effect the other way counts as inactive or inconclusive.

SMILES | Pol iota inh | WRN inhibitor | POLB inh | Pol kappa inh | FEN1 inh | POLH inh
CCCCC1=CC2=CC(=O)C(C)(OC(=O)CC)C(=O)C2=CN1c1cccc(C#N)c1 (stereo unspecified) | ? | . | / | . | . | .
CC(Oc1ccccc1)C(=O)N[C@@H]1C(=O)N2[C@@H]1SC(C)(C)[C@@H]2C(=O)OCc1ccccc1 (stereo partly specified) | . | / | / | . | . | /
CCOc1cc2[nH]c(=O)n(Cc3ccc(C(=O)N4CCN(c5cccc(Cl)c5)CC4)cc3)c(=O)c2cc1OCC | . | / | . | . | . | .
COc1ccc(CNc2n[nH]c(-c3ccco3)n2)cc1OC | . | / | . | . | . | .
O=C(Nc1ccc2c(c1)CCC2)C1COc2ccccc2O1 (stereo unspecified) | ? | . | 18µM | . | . | .
O=c1[nH]c(=O)n(Cc2ccccc2)c2nc(-c3cccs3)n(CCO)c12 | . | . | 35.5µM | . | . | .
COc1ccc(/C=N/NC(=O)c2cc(-c3ccc4c(c3)OCO4)n[nH]2)cc1OC | ? | .[11.6 µM] | 4.5µM | ? | . | ?
COc1cccc(C2CC(c3ccccc3)=NN2S(=O)(=O)c2ccc(C)cc2)c1OC (stereo unspecified) | . | ? | 50.1µM | . | . | ?
O=C(O)c1cc2cccc([N+](=O)[O-])c2[nH]1 | 71µM! | / | / | 45µM! | ? | /
Cc1[nH]c2ccccc2c1C1=CC(=O)C=CC1=O | ? | 56µM | / | . | . | ?
CCOc1ccccc1NS(=O)(=O)c1cc2[nH]c(=O)c(=O)[nH]c2cc1C | . | / | . | . | . | .
COc1ccc(/C=N/NC(=O)CCC(=O)Nc2ccccc2)cc1OC | ? | . | ? | . | . | .
CCCCSc1ccc2nc(-c3ccc(C#N)cc3)cn2c1 | . | . | . | . | . | .
COc1cc2cncnc2cc1OCCCCC(N)=O | . | / | / | . | . | /
Cc1ccc(-c2nn3c(C)nnc3s2)cc1NC(=O)c1ccc(Br)o1 | . | . | . | . | . | .
Cc1ccccc1NC(=O)CCS(=O)(=O)c1ccc(Br)s1 | ? | . | 35µM | ? | . | ?
COc1ccc(NC(=O)/C(Cl)=C(/Cl)S(=O)Cc2ccc(Cl)cc2)cn1 (stereo unspecified) | ? | 22µM | ? | . | . | ?
CCOc1ccc(CC(=O)NCCS(=O)(=O)N2CCN(c3ccc(OC)cc3)CC2)cc1 | . | / | . | . | . | .
CCc1cccc(NC(=O)C2Cc3ccccc3N2C(=O)c2ccccc2)c1 (stereo unspecified) | . | / | . | . | . | .
Cc1cccc(-c2noc(-c3ccccc3OCC(=O)Nc3ccc([N+](=O)[O-])cc3)n2)c1 | . | / | . | . | . | .
CCOC(=O)c1c(N2C(=O)Nc3cc(Cl)c(Cl)cc3N2O)sc2c1CCCCC2 | . | ? | 50µM | . | ? | ?
CC(=O)Nc1ccc(NC(=O)c2cc([N+](=O)[O-])cc([N+](=O)[O-])c2)cc1 | . | . | . | . | . | .
COc1ccc(Br)cc1/C=C(\C(=O)O)c1ccc(S(=O)(=O)N2CCCC2)s1 | ? | ? | / | ? | . | 22.4µM
CC(=O)C1=C(O)C(=O)N(Cc2ccco2)C1c1ccccc1 (stereo unspecified) | . | . | . | . | ? | .
Cc1ccc(NC(=O)c2ccc(Nc3c([N+](=O)[O-])cc([N+](=O)[O-])cc3[N+](=O)[O-])cc2)cc1 | 20µM | ? | ? | . | . | ?
Cc1ccc(C(=O)c2c(N)c(-c3nc(-c4ccc5c(c4)OCO5)cs3)c3ccccn23)cc1C | . | / | . | . | . | /
COc1ccc(/C=N/NC(=O)C(O)(c2ccccc2)c2ccccc2)cc1OC | . | . | 14µM | . | . | .
O=c1[nH]c(/C=C\c2ccc(O)c(Cl)c2)nc(O)c1[N+](=O)[O-] | ? | . | . | . | . | .
Cc1ccc(-c2nn3c(C)nnc3s2)cc1NC(=O)c1ccc(-c2cccc(Cl)c2)o1 | 32µM | 50µM | 7.1µM | . | ? | ?
Cc1cccc(Cn2cc(S(=O)(=O)c3ccccc3)c(=O)c3cc(F)c(N4CCOCC4)cc32)c1 | . | / | . | . | . | .

Source: PubChem
